Experimental data from PubChem BioAssay (EPA / NIEHS).
Calls of active or inactive are those of the source. The calls were made as follows: active = hit-call score of the fitted dose curve at least 0.9, where 1 is the maximum; inactive = score below 0.9.

Assay: CEETOX_H295R_DOC: CeeTox H295R High-throughput Steroidogenesis Assay for DOC (AID 2283439)
Details: actives raise or lower the signal
Outline: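 H295R cells prestimulated 48 h with 10 uM forskolin, then exposed 48 h to test chemical (0.1% DMSO final). Medium 11-deoxycorticosterone measured by HPLC-MS/MS after MTBE extraction; bidirectional fit vs DMSO, viability checked by MTT in same wells.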

Row | SMILES | outcome | AC50
1 | Nc1ccc2c(c1)C(=O)c1ccccc1C2=O | inactive | 
2 | Cc1cc(NC(=O)C(=O)O)cc(C)c1Oc1ccc(O)c2c1CCC2 |  | 37.6 µM (active)
3 | Cc1nc(-c2ccc3c(c2)CCN(CCC2CCC(NC(=O)/C=C/c4ccc(F)cc4)CC2)CC3)no1 (stereo not given) |  | 0.0532 µM (active)
4 | Cc1cccc(Nc2cc(Cl)nc(SCC(=O)O)n2)c1C | inactive | 
5 | Nc1ccccc1N | inactive | 
6 | Cc1nc(C)nc(N2C[C@@H](C)N(c3ccnc([C@@H](C)O)n3)[C@@H](C)C2)n1 | inactive | 
7 | COc1ccc(C)cc1N | inactive | 
8 | COc1ccc(S(=O)(=O)N2C(=O)[C@@](c3ccccc3OC)(N3C[C@H](O)C[C@H]3C(=O)N(C)C)c3cc(Cl)ccc32)c(OC)c1 | inactive | 
9 | Cc1c(C(=O)O)c(O)cc2c1C(=O)c1c(O)c([C@@H]3O[C@H](CO)[C@@H](O)[C@H](O)[C@H]3O)c(O)c(O)c1C2=O | inactive | 
10 | CN1CCN(Cc2cc(-c3ccc4[nH]c(=O)oc4c3)co2)[C@@H](c2ccc(F)cc2)C1 | inactive | 
11 | c1cc(-c2ccncc2)ccn1 | inactive | 
12 | NC(=O)Cn1c(=O)cc(CCN2CCN(c3nccc4sccc34)CC2)c2ccc(F)cc21 |  | 16.9 µM (active)
13 | Oc1ccc2c(c1)OC[C@@H](N1CCC(O)(c3ccc(F)cc3)CC1)[C@H]2O | inactive | 
14 | COc1ccc2c(c1)c(CC(=O)O)c(C)n2C(=O)c1ccc(Cl)cc1 | inactive | 
15 | COC(=O)c1ccc(O)cc1 | inactive | 
